Values joined by “and” are separate entries in the source; they are usually repeats but may differ in a detail not shown here. Identical values can stand only once. Inconclusive results are not listed. A structure can be active in one record and inactive in another. Active and inactive are the calls of the source. Unless noted, the call rests on the fitted dose curve; in most records, active means well fitted curve in the direction sought with a large enough effect in the repeat runs; inconclusive means weak or mixed curves; inactive means no such curve, though single readings can be large; an effect the other way counts as inactive or inconclusive.
Experiments:
[1] = qHTS assay for small molecule agonists of the p53 signaling pathway (AID 651631; calls by dose curve; further: nearly all actives have a fitted effect of over 15% in size; further: potency means the concentration at half of the fitted maximal effect)
Method in brief: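 Stably transfected HCT-116 cells (beta-lactamase behind p53 response elements) get compounds after a 5 h settling period; 16 h later at 37 °C, FRET substrate is loaded and fluorescence read after 2 h.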

[2] = qHTS assay for small molecule agonists of the p53 signaling pathway - cell viability (AID 651633; calls by dose curve; further: nearly all actives have a fitted effect of over 30% in size; further: potency means the concentration at half of the fitted maximal effect)
Method in brief: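 p53RE-bla cells were treated with compound for 16 hours at 37 C. Cytotoxicity was then measured as CellTiter-Glo luminescence after 30 min at room temperature.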

[3] = qHTS assay for small molecules that induce genotoxicity in human embryonic kidney cells expressing luciferase-tagged ATAD5 - cell viability (AID 651634; calls by dose curve; further: nearly all actives have a fitted effect of over 25% in size; further: potency means the concentration at half of the fitted maximal effect)
Method in brief: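 Seeding of 2,000 HEK293T ATAD5-luciferase cells per well preceded pin-tool compound transfer. Plates sat 15.5 hr at 37C under 5% CO2, then fluorescence was read after 30 min with CellTiter-Fluor.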

[4] = qHTS assay for small molecule disruptors of the mitochondrial membrane potential - cell viability (AID 720634; calls by dose curve; further: nearly all actives have a fitted effect of over 20% in size; further: potency means the concentration at half of the fitted maximal effect)
Method in brief: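 Measuring cytotoxicity alongside mitochondrial potential, the screen quantified ATP by luminescence in HepG2 cells after 1 hr compound incubation and a 30 min room-temperature CellTiter-Glo step.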

[5] = qHTS assay for small molecule disruptors of the mitochondrial membrane potential (AID 720635); further: potency means the concentration at half of the fitted maximal effect
Method in brief: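 HepG2 cells exposed to compound 1 hr at 37C, then Mito-MPS dye 30 min. Ratio read of aggregate (540/590 nm) versus monomer (490/535 nm) fluorescence.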

[6] = qHTS assay to test for compound auto fluorescence at 590 nm (red) in HepG2 cells (AID 720674)
Method in brief: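 Seeding: 2,000 HepG2 cells/well, MEM/10% FBS, overnight 37 C. Dosing: compound vs DMSO. Incubation: 1 hr, 37 C, 5% CO2. Read: fluorescence 540 ex/590 em, Rose Bengal sodium as red reference.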

[7] = qHTS assay to test for compound auto fluorescence at 535 nm (green) in HepG2 cells (AID 720675)
[8] = qHTS assay to test for compound auto fluorescence at 460 nm (blue) in HEK293 cells (AID 720678)
Method in brief: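 Measured: blue fluorescence (Ex 405/Em 460 nm) of compound-treated HEK293 cells, incubated overnight at 37C with 5% CO2 and scaled to triamterene equivalents.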

[9] = qHTS assay to test for compound auto fluorescence at 590 nm (red) in HEK293 cells (AID 720679)
Method in brief: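 Using HEK293 cells at 2,000 per well, the screen added 23 nL of each compound after cell attachment and incubated overnight (37C, 5% CO2). The plate reader then captured red-label fluorescence, Ex/Em 540/590nm.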

[10] = qHTS assay to test for compound auto fluorescence at 535 nm (green) in HEK293 cells (AID 720680)
[11] = qHTS assay to test for compound auto fluorescence at 460 nm (blue) in HEK293 cell free culture (AID 720681)
Method in brief: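 Compounds were added to cell-free DMEM with 10% FBS and fluorescence read directly. The blue channel used 405 nm excitation and 460 nm emission, with triamterene as the reference fluorophore.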

[12] = qHTS assay to test for compound auto fluorescence at 535 nm (green) in HEK293 cell free culture (AID 720682)
Method in brief: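 Using fluorescein as calibrant, autofluorescence was quantified at 485/535 nm in cell-free DMEM containing 10% FBS after pintool addition of compound or vehicle.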

[13] = qHTS assay to test for compound auto fluorescence at 590 nm (red) in HEK293 cell free culture (AID 720683)
Method in brief: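 Cell-free wells of DMEM with 10% FBS received compound, and intrinsic fluorescence was read at excitation/emission 540/590 nm. Values expressed as equivalence to Rose Bengal sodium.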

[14] = qHTS assay to test for compound auto fluorescence at 590 nm (red) in HepG2 cell free culture (AID 720684)
Method in brief: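 Compound was pinned into wells holding MEM with 10% FBS and no cells, and red fluorescence was read at Ex/Em 540/590 nm. Signal is expressed as auto fluorescence equivalency relative to Rose Bengal sodium.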

[15] = qHTS assay to test for compound auto fluorescence at 535 nm (green) in HepG2 cell free culture (AID 720686)
[16] = qHTS assay to test for compound auto fluorescence at 460 nm (blue) in HepG2 cells (AID 720687)
Method in brief: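 HepG2 cells in MEM with 10% FBS, attached overnight at 37 C, were exposed to compound or DMSO for 1 hr at 37 C, 5% CO2. Blue fluorescence was read at 405/460 nm, with triamterene as reference fluorophore.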

[17] = molecular target: Glucocorticoid receptor (Homo sapiens) (UniProt P04150); assay: qHTS assay to identify small molecule agonists of the glucocorticoid receptor (GR) signaling pathway (AID 720691; active means well fitted activation curve with a large enough effect in the signal ratio in the repeat runs, not every such curve was filed as active; the % refers to the signal ratio; further: potency means the concentration at half of the fitted maximal effect)
Method in brief: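 Reporter read-out: fluorescence intensity following 2 h room-temperature LiveBLAzer B/G FRET substrate loading. Prior step: GR-bla HeLa cells held 4 h, then treated 18 h at 37 C.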

[18] = molecular target: Glucocorticoid receptor (Homo sapiens) (UniProt P04150); assay: qHTS assay to identify small molecule antagonists of the glucocorticoid receptor (GR) signaling pathway (AID 720692; active means well fitted inhibition curve with a large enough effect in the signal ratio in the repeat runs, not every such curve was filed as active; the % refers to the signal ratio; further: potency means the concentration at half of the fitted maximal effect)
Method in brief: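 Dexamethasone (5 nM final) stimulated a stably integrated GRE-beta-lactamase reporter in HeLa cells during 18 h co-incubation with compounds; signal was quantified as fluorescence intensity of B/G FRET substrate after 2 h.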

[19] = qHTS assay for small molecules that induce genotoxicity in human embryonic kidney cells expressing luciferase-tagged ATAD5 (AID 651632); further: nearly all actives have a fitted effect of over 15% in size
Method in brief: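 Reporter cells (HEK293T) express luciferase-tagged ATAD5, a protein that accumulates after DNA damage. Treat 16 hr at 37C/5% CO2, add Amplite, wait 30 min at RT, and read luminescence.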

[20] = qHTS assay to test for compound auto fluorescence at 460 nm (blue) in HepG2 cell free culture (AID 720685)
Method in brief: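 Compound (23 nL) or DMSO pinned into cell-free MEM with 10% FBS; blue fluorescence read at 405/460 nm excitation/emission, expressed as auto-fluorescence equivalency to triamterene.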

Measured: Potency

Chain of Glucocorticoid receptor (Homo sapiens) (P04150 whole entry, looked up): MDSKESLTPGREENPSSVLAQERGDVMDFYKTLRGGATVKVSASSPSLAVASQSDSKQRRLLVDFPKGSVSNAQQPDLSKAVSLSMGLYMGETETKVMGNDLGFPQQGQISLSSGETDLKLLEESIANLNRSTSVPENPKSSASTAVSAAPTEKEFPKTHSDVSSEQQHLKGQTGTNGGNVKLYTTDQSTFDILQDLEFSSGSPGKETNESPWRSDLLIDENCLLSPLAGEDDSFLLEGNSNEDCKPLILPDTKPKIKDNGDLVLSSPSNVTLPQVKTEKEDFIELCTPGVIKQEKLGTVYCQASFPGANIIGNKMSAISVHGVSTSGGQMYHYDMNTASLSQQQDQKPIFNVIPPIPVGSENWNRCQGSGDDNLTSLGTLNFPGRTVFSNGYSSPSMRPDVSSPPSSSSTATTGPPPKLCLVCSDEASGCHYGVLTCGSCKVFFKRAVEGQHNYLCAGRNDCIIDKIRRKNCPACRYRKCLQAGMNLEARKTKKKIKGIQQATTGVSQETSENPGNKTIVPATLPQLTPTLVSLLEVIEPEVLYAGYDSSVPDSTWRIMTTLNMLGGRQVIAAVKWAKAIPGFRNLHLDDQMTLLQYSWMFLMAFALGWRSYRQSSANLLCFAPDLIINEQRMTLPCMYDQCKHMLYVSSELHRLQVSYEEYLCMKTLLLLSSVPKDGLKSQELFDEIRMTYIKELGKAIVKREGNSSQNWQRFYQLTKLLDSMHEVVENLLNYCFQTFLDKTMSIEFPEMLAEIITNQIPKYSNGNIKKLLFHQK

Cc1cc(C)nc(NS(=O)(=O)c2ccc(N)cc2)n1
not listed: [19] | [20]
inactive: all other assays above

CN(C)C(=S)SC(=S)N(C)C
inactive and 243 nM (active): [2]
active: [5] 2.98 µM and 28 µM and 61.1 µM | [17] 0.448 µM
not listed: [3] | [18] | [20]
inactive: all other assays above

COc1cccc(O)c1O
active: [3] 17.9 µM
not listed: [5] | [14] | [19]
inactive: all other assays above

COc1ccc2c(c1)c(CC(=O)O)c(C)n2C(=O)c1ccc(Cl)cc1
not listed: [5] | [14] | [18]
inactive: all other assays above

CC(=O)Nc1c(I)c(NC(C)=O)c(I)c(C(=O)O)c1I
not listed: [1] | [14]
inactive: all other assays above

Nc1c(N=Nc2ccc(-c3ccc(N=Nc4cc(S(=O)(=O)O)c5ccccc5c4N)cc3)cc2)cc(S(=O)(=O)O)c2ccccc12
active: [3] 13.3 µM and 27.3 µM | [5] 17.2 µM | [18] 21.3 µM
not listed: [1]
inactive: all other assays above

Nc1ccc(S(N)(=O)=O)cc1
not listed: [14] | [19]
inactive: all other assays above

CNNCc1ccc(C(=O)NC(C)C)cc1
not listed: [4] | [5] | [19]
inactive: all other assays above

Nc1ccc([N+](=O)[O-])cc1O
active: [3] 54.5 µM | [5] 17.2 µM
not listed: [1] | [18] | [20]
inactive: all other assays above

COc1ccc(OC(F)(F)F)cc1CN[C@H]1CCCN[C@H]1c1ccccc1
not listed: [5] | [9] | [18] | [20]
inactive: all other assays above

NC(=O)n1c(O)c(C(=O)c2cccs2)c2cc(Cl)ccc21
active: [1] 5.96 µM | [2] 8.41 µM | [5] 11.9 µM
not listed: [3] | [18]
inactive: all other assays above

CCCCCCCCCCCCCCCC[N+](C)(C)Cc1ccccc1
active: [2] 11.9 µM and 35.5 µM and 39.3 µM | [3] 29.8 µM and 79.4 µM | [4] 26.6 µM | [5] 4.22 µM and 10 µM and 13.9 µM
not listed: [1] | [9] | [14] | [17] | [18] | [20]
inactive: all other assays above

Nc1ccc(O)c([N+](=O)[O-])c1
active: [3] 53.9 µM | [5] 3.03 µM
not listed: [1] | [18]
inactive: all other assays above

Nc1c2c(nc3ccccc13)CCCC2
not listed: [1] | [14] | [17] | [18]
inactive: all other assays above

CC(O)(P(=O)(O)O)P(=O)(O)O
not listed: [1] | [14] | [17] | [18]
inactive: all other assays above

O=C1c2c(O)cccc2Cc2cccc(O)c21
not listed: [5] | [9] | [14] | [20]
inactive: all other assays above

CC1(C)S[C@@H]2[C@H](NC(=O)[C@H](N)c3ccccc3)C(=O)N2[C@H]1C(=O)O
not listed: [4] | [5] | [14] | [17] | [18]
inactive: all other assays above

NC1CCCCC1
not listed: [1] | [9] | [14] | [17] | [18]
inactive: all other assays above

Cc1cn([C@H]2C=C[C@@H](CO)O2)c(=O)[nH]c1=O
not listed: [1] | [14] | [17] | [18] | [20]
inactive: all other assays above

Cn1c(=O)c2c(ncn2C)n(C)c1=O
not listed: [3] | [9] | [14] | [19]
inactive: all other assays above

CCCCCCCCCCCC[N+](C)(C)Cc1ccccc1
active: [2] 18.8 µM and 47.6 µM and 29.7 µM | [3] 26.8 µM and 74.5 µM | [5] 8.41 µM and 19 µM and 21 µM
not listed: [1] | [9] | [17] | [18] | [20]
inactive: all other assays above

CC(C)C(=O)Nc1ccc([N+](=O)[O-])c(C(F)(F)F)c1
active: [4] 12.5 µM and 27.3 µM | [5] 13.3 µM and 6.29 µM and 9.69 µM
not listed: [1] | [9] | [17] | [18] | [20]
inactive: all other assays above

CN1CCc2cccc3c2[C@H]1Cc1ccc(O)c(O)c1-3
not listed: [1] | [9]
inactive: all other assays above

Oc1ccccc1
not listed: [17] | [18] | [19] | [20]
inactive: all other assays above

Cc1cccc(C)c1
not listed: [1] | [9] | [20]
inactive: all other assays above

CCCCOC(=O)c1ccc(O)cc1
active: [5] 23.7 µM and 9.81 µM and 19.3 µM
not listed: [9] | [19] | [20]
inactive: all other assays above

O=C1O[C@H]([C@@H](O)CO)C(O)=C1O
not listed: [2] | [14] | [20]
inactive: all other assays above

CN(C)CCOC(c1ccccc1)c1ccccc1
not listed: [1] | [9] | [20]
inactive: all other assays above

CCN(CC)C(=O)c1cccc(C)c1
not listed: [1] | [5] | [20]
inactive: all other assays above

CC(C)NCC(O)c1ccc(O)c(O)c1 (centres undefined)
not listed: [1] | [14] | [19]
inactive: all other assays above

Reference: PubChem BioAssay (Tox21)
